Assays:
Settings in all cases: concentration: 10 µM; 24 h
[1] = tested on: HCC1569; experiment: cell number relative to DMSO (% of DMSO); higher = more cells (less growth inhibition / toxicity)
Outline: (§1)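 Treatment: HCC1569 and TDF cells, 800 per well in 384-well plates with RPMI and 10% FBS, were given compounds at 10 µM for 24 h at 37 °C, in triplicate. Readout: after 3.7% formaldehyde fixation, cells were stained with a rabbit anti-H1.0 antibody, an AlexaFluor 647 secondary and DAPI. Reported values are H1.0 nuclear intensity or cell number as percent of the plate control, taken as the median of replicates, with positional smoothing for HCC1569.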

[2] = tested on: TDF; experiment: as above
Outline: as §1

[3] = tested on: TDF; experiment: H1.0 immunofluorescence intensity relative to DMSO (% of DMSO); higher = stronger H1.0 induction, active = 120 or more
Outline: as §1

[4] = tested on: HCC1569; experiment: H1.0 immunofluorescence intensity relative to DMSO (% of DMSO); higher = stronger H1.0 induction, active = 140 or more
Outline: as §1
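For H1.0 immunofluorescence intensity relative to DMSO in this document: TDF is a line of transformed human dermal fibroblasts of mesenchymal origin.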
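For cell number relative to DMSO in this document: TDF denotes transformed human dermal fibroblasts of mesenchymal origin.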

SMILES | cell number [1] | cell number [2] | H1.0 immunofluorescence intensity [3] | H1.0 immunofluorescence intensity [4]
O=c1cc(N2CCOCC2)oc2c1ccc1ccccc12 [NU 7026 - 2-(4-Morpholinyl)-4H-naphthol[1,2-b]pyran-4-one] | 96 | 106 | 94 (inactive) | 105 (inactive)
CC(C)C(=O)Nc1ncc(-c2cc(C(F)F)nn2-c2c(Cl)cccc2Cl)s1 | 75.5 | 69.8 | 111 (inactive) | 111 (inactive)
COc1ccc2c(c1)c(CC(=O)O)c(C)n2Cc1ccc(F)cc1 [1-(4-Fluorobenzyl)-5-methoxy-2-methylindole-3-acetic acid] | 101 | 95.2 | 95.4 (inactive) | 85.5 (inactive)
CCC(=C(c1ccccc1)c1ccc(OCCN(C)C)cc1)c1ccccc1.O=C(O)CC(O)(CC(=O)O)C(=O)O [Tamoxifen citrate] | 85.2 | 95.2 | 115 (inactive) | 146 (active)
O=C1CCC(c2ccc(-n3ccnc3)cc2)=NN1 [Imazodan] | 95.5 | 93.8 | 103 (inactive) | 118 (inactive)
CCCCC1(C2CCCC2)Cc2cc(OCC(=O)O)c(Cl)c(Cl)c2C1=O (stereo not drawn) [R(+)-Butylindazone] | 98.8 | 107 | 86.7 (inactive) | 91.3 (inactive)
Cc1cccc(C)c1OCC(C)N.Cl (stereo unspecified) [Mexiletene hydrochloride] | 104 | 104 | 87.8 (inactive) | 94.3 (inactive)
CCOc1cc(N2CCC(O)CC2)ccc1Nc1ncc2c(n1)N(C)c1ccccc1C(=O)N2C | 85.6 | 72.2 | 117 (inactive) | 169 (active)
COc1ccc(-c2cc(=O)c3c(O)cc(O)cc3o2)cc1 [Acacetine] | 98.4 | 95.3 | 100 (inactive) | 90.7 (inactive)
O=C(OC1Cc2c(O)cc(O)cc2OC1c1cc(O)c(O)c(O)c1)c1cc(O)c(O)c(O)c1 (stereo unspecified) [Epigallocatechin gallate] | 105 | 97 | 94.8 (inactive) | 100 (inactive)
CCCN(CCC)C(=O)C(CCC(=O)O)NC(=O)c1ccccc1 (stereo unspecified) [Proglumide] | 109 | 112 | 88.6 (inactive) | 88 (inactive)
COc1cc(C)c(C=CC(C)=CC=CC(C)=CC(=O)O)c(C)c1C [Acitretin] | 98.5 | 108 | 90.1 (inactive) | 126 (inactive)
COc1cc(C2CC(=O)c3c(O)cc(O)cc3O2)ccc1O (stereo unspecified) [Homoeriodictyol] | 97.9 | 99.7 | 99 (inactive) | 88.7 (inactive)
CC#CC(=O)Nc1cc2c(Nc3ccc(F)c(Cl)c3)ncnc2cn1 [EGFR/ErbB-2/ErbB-4 Inhibitor] | 87.1 | 78.2 | 104 (inactive) | 113 (inactive)
CC(C)(S)[C@H](N)C(=O)O [L-Penicillamine] | 100 | 102 | 98.5 (inactive) | 90.8 (inactive)
CC1COc2c(N3CCN(C)CC3)c(F)cc3c(=O)c(C(=O)O)cn1c23 (stereo unspecified) [Levofloxacin] | 103 | 100 | 98.5 (inactive) | 101 (inactive)
CC(=O)O.NC(=NCCCC(N)C(=O)O)NO [NG-Hydroxy-L-arginine acetate] | 97.8 | 107 | 91.4 (inactive) | 89.2 (inactive)
C[n+]1cc2c3c(ccc2c2ccc4cc5c(cc4c21)OCO5)OCO3 [Sanguinarine] | 93.5 | 93.6 | 98.2 (inactive) | 114 (inactive)
CN1CCc2cc(Cl)c(O)cc2C(c2ccccc2)C1.Cl (stereo unspecified) | 103 | 104 | 88.5 (inactive) | 94.6 (inactive)
COc1cc2ncnc(N3CCN(C(=O)Nc4ccc(Oc5ccccc5)cc4)CC3)c2cc1OC [PDGF Receptor Tyrosine Kinase Inhibitor III] | 72.2 | 62.2 | 102 (inactive) | 215 (active)
NC(=O)c1ccc2[nH]ccc2c1 | 108 | 97.1 | 101 (inactive) | 94.2 (inactive)
CN(C)CCC(c1ccc(Br)cc1)c1ccccn1.O=C(O)C=CC(=O)O (single isomer, unassigned; (+)) [(+)-Brompheniramine maleate] | 96.5 | 79.5 | 113 (inactive) | 102 (inactive)
CCN1CCN(C(=O)NC(C(=O)NC2C(=O)N3C(C(=O)O)=C(CSc4nnnn4C)CSC23)c2ccc(O)cc2)C(=O)C1=O (stereo unspecified) [Cefoperazone acid] | 100 | 103 | 91.9 (inactive) | 102 (inactive)
C=C1C(=O)OC2C1CCC(=C)C1CCC(=C)C12 (stereo unspecified) [Dehydrocostus lactone] | 83.9 | 64.3 | 110 (inactive) | 103 (inactive)
NC(CO)C(=O)NNCc1ccc(O)c(O)c1O (stereo unspecified) [Benserazide] | 95.2 | 82 | 101 (inactive) | 97.6 (inactive)

SMILES | cell number [1] | cell number [2] | H1.0 immunofluorescence intensity [3] | H1.0 immunofluorescence intensity [4]
Cl.O=c1cc(N2CCOCC2)oc2c(-c3ccccc3)cccc12 [LY-294,002 hydrochloride] | 82 | 90.9 | 82.5 (inactive) | 131 (inactive)
CCN1CCCC1CNC(=O)c1c(OC)ccc(Br)c1OC (stereo unspecified) [Remoxipride] | 101 | 101 | 96.7 (inactive) | 108 (inactive)
CN=C(NC#N)NCCSCc1csc(N=C(N)N)n1 [Tiotidine] | 102 | 88.1 | 105 (inactive) | 99.1 (inactive)
CC1(C)SC2C(NC(=O)COc3ccccc3)C(=O)N2C1C(=O)[O-] (stereo unspecified) [Pencillin V] | 100 | 101 | 87.4 (inactive) | 112 (inactive)
Cc1cccc(Nc2ccccc2C(=O)O)c1C [Mefenamic acid] | 104 | 107 | 104 (inactive) | 90.5 (inactive)
O=C(O)c1ccccc1Nc1ccccc1 [N-Phenylanthranilic acid] | 102 | 104 | 100 (inactive) | 97.5 (inactive)
CCCCCC(O)C=CC1OC(=O)CC(O)C1CC=CCCCC(=O)O (stereo unspecified) [11-Dehydro-thromboxane B2] | 100 | 97 | 98.6 (inactive) | 102 (inactive)
Nc1c(C(=O)O)c2nc3c(C(=O)O)cccc3oc-2cc1=O [2-amino-3-oxo-3H-phenoxazine-1,9-dicarboxylic acid] | 92 | 88.1 | 110 (inactive) | 101 (inactive)
C[N+](C)(C)CCOC(=O)CCC(=O)OCC[N+](C)(C)C.[Cl-].[Cl-] [Succinylcholine chloride] | 100 | 113 | 95.5 (inactive) | 84.7 (inactive)
COc1cc2ncc(-c3ccccc3)nc2cc1OC | 100 | 94.5 | 94 (inactive) | 107 (inactive)
Oc1ccc(Cn2cc[nH]c2=S)cc1 [1-(4-Hydroxybenzyl)imidazole-2-thiol] | 102 | 101 | 95.7 (inactive) | 96.1 (inactive)
OCCC#Cc1nc(-c2ccc(F)cc2)c(-c2ccncc2)n1CCCc1ccccc1 | 91.8 | 105 | 82.7 (inactive) | 111 (inactive)
COc1ccc(-c2cc3c(C)nc(N)nc3n(C3CCC(OCCO)CC3)c2=O)cn1 (stereo unspecified) | 35 | 51 | 97.8 (inactive) | 191 (active)
CC(=O)NNC(=O)N1Cc2ccccc2Oc2ccc(Cl)cc21 | 101 | 114 | 91 (inactive) | 103 (inactive)
COc1cc2c(Nc3ccc(NC(=O)c4ccccc4)cc3)ncnc2cc1OCCCN1CCOCC1 | 49.8 | 44 | 126 (active) | 151 (active)
Cl.NCc1c[nH]c(=S)n1[C@H]1CCc2c(F)cc(F)cc2C1 | 99.6 | 110 | 95.9 (inactive) | 111 (inactive)
CCCCCCCCCCCCCCCCCCOP(=O)([O-])OC1CC[N+](C)(C)CC1 [1,1-dimethylpiperidinium-4-yl octadecyl phosphate] | 103 | 96.6 | 98.2 (inactive) | 103 (inactive)
COc1cc2ncnc(Nc3ccc(Cl)cc3F)c2cc1OC.Cl | 83.3 | 102 | 95.7 (inactive) | 141 (active)
O=S(=O)(NCc1ccccn1)c1ccc(Br)c2ccccc12 [4-bromo-N-(2-pyridinylmethyl)-1-naphthalenesulfonamide] | 99.1 | 99.2 | 96.2 (inactive) | 107 (inactive)
CC(O)C(CO)NC(=O)C1CSSCC(NC(=O)C(N)Cc2ccccc2)C(=O)NC(Cc2ccccc2)C(=O)NC(Cc2c[nH]c3ccccc23)C(=O)NC(CCCCN)C(=O)NC(C(C)O)C(=O)N1 (stereo unspecified) [Octreotide] | 106 | 98.5 | 103 (inactive) | 98.9 (inactive)
COc1ccc(CC[C@H]2CCC[C@@H](CCc3ccc(OC)cc3)N2C[C@@H](O)CO)cc1.Cl | 101 | 103 | 93.3 (inactive) | 92.7 (inactive)
CC1CNc2c(cccc2S(=O)(=O)N[C@@H](CCCN=C(N)N)C(=O)N2CC[C@@H](C)C[C@@H]2C(=O)O)C1.O (stereo partly specified) | 102 | 104 | 89.5 (inactive) | 105 (inactive)
CCCCCCCCCCCCCCCCCC(=O)O [Octadecanoic acid] | 102 | 101 | 104 (inactive) | 95.3 (inactive)
CC[N+](CC)(CC)CCOc1cccc(OCC[N+](CC)(CC)CC)c1OCC[N+](CC)(CC)CC [Gallamine] | 101 | 107 | 93.8 (inactive) | 104 (inactive)

— the supplement of paper PMC7156485
